High-throughput results: PubChem, The Scripps Research Institute Molecular Screening Center
Compounds with a hit are over-represented: about 4.1% of the library has one in this group of screens.
hgDAF12 agonist – H. glycines DAF-12 receptor agonists, primary screen, cell-based, luminescence, HEK293, GAL4 fusion, UAS-luciferase; Nuclear hormone receptor DAF-12 (Heterodera glycines), GAL4 fusion; HEK293 GAL4-hgDAF12 UAS-luciferase reporter, agonist luminescence; normalized to butyrate control; activation, % at 6.8 µM; 370,000 tested, 1.8% active; AID 687014, 2013;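 active means activation above a cutoff set at the mean of all screened compounds plus 3 SD, cut at about 10% in these data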;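 further: 0% = DMSO wells and 100% = sodium butyrate wells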
DAX1 inh-1 – DAX1 (NR0B1) inhibitors on StAR promoter, primary screen, cell-based, luminescence, SF-1 (NR5A1), full-length DAX-1; HEK293T StAR-luciferase reporter, SF-1/DAX-1 repression relief; 370,000 tested, 1.1% active; AID 652010, 2013; inhibition, % at 6.8 µM;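 active means inhibition above the mean over all tested compounds plus 3 SD, cut at about 3.6% in these data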;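 further: 0% = DAX-1 cells with DMSO and 100% = cells lacking DAX-1 with DMSO; higher inhibition means more luminescence from relief of DAX-1 repression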
ssDAF-12 act – S. stercoralis DAF-12 nuclear receptor activators, primary screen, cell-based, luminescence, HEK293, GRIP1 co-expression, lit1-tk-luc; Nuclear hormone receptor DAF-12 (Strongyloides stercoralis); HEK293 ssDAF-12/GRIP1 lit1-tk-luc reporter; % of 3 µM dafachronic acid response; 370,000 tested, 1% active; activation, % at 6.8 µM;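 active means activation above the mean over all tested compounds plus 3 SD, cut at about 0.9% in these data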;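 further: 0% = DMSO-only wells and 100% = 3 µM delta7-dafachronic acid wells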
DAX1 inh-2 – DAX1 (NR0B1) inhibitors, primary screen, cell-based, HEK293, Gal4-DAX1, luciferase luminescence | Nuclear receptor subfamily 0 group B member 1 (Homo sapiens), P51843 | HEK293 Gal4-DAX1 luciferase reporter | inhibition, % at 6.75 µM | 340,000 tested, 0.99% active | AID 504766, 2011;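 active means inhibition above the mean over all tested compounds plus 3 SD, cut at about 4.2% in these data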;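 further: 0% = DAX1-transfected cells with DMSO and 100% = empty-vector control cells with DMSO; inhibition shows as a rise in luminescence from relieved DAX1 repression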
Target sequence (P51843 207-470 limits assumed): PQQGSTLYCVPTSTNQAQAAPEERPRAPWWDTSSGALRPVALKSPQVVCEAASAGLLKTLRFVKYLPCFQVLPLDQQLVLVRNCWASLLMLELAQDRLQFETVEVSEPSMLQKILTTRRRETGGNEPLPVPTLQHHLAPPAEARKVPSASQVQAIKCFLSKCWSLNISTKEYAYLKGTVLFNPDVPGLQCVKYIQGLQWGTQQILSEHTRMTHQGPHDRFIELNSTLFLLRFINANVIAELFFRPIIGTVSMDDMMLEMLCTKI
hcDAF-12 act – H. contortus DAF-12 nuclear receptor activators, primary screen, cell-based, luminescence, HEK293, lit1-tk-luc reporter; HEK293 hcDAF-12 lit1-tk-luc reporter; 0% DMSO, 100% Δ7-dafachronic acid; activation, % at 6.8 µM; 370,000 tested, 1.4% active;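 active means activation above the mean of all tested compounds plus 3 SD, cut at about 5.5% in these data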;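 further: 100% = response to 3 µM Δ7-dafachronic acid high control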
DAX1 conf – DAX1 (NR0B1) inhibitors relieving SF-1 repression, confirmation, cell-based, luminescence, HEK293T, full-length DAX-1, SF-1 activated StAR promoter | inhibition, % at 6.8 µM | shares compounds with DAX1 inh-1 | HEK293T StAR-promoter luciferase reporter, SF-1/DAX-1 repression | 2,400 tested, 87% active;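 active means inhibition above the average of every tested compound plus 3 SD, cut at about 3.8% in these data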;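 further: 0% = DAX-1 cells with DMSO and 100% = no DAX-1 control cells with DMSO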
SF1 AF2mut Luc – StAR reporter signal changes without DAX1, counter-screen for DAX1 inhibitor project, cell-based, luminescence, AF-2 mutant SF-1, transactivation | 2,400 tested, 78% active | AID 652136, 2013 | shares compounds with DAX1 inh-1 | inhibition, % at 6.8 µM | HEK293 StAR-luciferase, SF-1 AF2 mutant;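 active means inhibition above the mean of all tested compounds plus 3 SD, cut at about 3% in these data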;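 further: 0% = DAX-1 transfected cells with DMSO and 100% = cells without DAX-1 with DMSO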
LXRb hcDAF ctr – LXR agonists, Gal4 luciferase reporter, confirmation, counter-screen for hcDAF-12 agonist project, cell-based, luminescence, HEK293, H. contortus campaign | HEK293 Gal4-LXR tk-luc reporter, 24 h; normalized: DMSO 0%, positive control 100% | shares compounds with hcDAF-12 act | 3,400 tested, under 10 active | activation, % at 6.8 µM | AID 743027, 2013;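 active means mean percent activation of the reporter above a cutoff set as the average over tested compounds plus their standard deviation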
Target sequence (P55055 whole entry, looked up, the tested form may be a part): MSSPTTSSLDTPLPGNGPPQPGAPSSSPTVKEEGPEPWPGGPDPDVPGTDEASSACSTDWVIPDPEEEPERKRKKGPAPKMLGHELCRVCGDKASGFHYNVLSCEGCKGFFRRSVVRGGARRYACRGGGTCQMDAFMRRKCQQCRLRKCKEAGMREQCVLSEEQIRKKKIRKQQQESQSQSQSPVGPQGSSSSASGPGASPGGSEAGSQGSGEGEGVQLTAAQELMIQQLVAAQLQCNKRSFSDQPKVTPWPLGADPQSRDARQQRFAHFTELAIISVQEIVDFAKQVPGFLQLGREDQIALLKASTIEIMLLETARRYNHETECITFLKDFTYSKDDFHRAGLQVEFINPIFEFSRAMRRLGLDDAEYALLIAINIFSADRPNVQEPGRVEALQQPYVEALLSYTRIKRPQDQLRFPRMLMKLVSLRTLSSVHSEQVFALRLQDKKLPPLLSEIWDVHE
hcDAF12 conf – H. contortus DAF-12 receptor agonists, confirmation, cell-based, luminescence, HEK293, lit1-tk-luc, triplicate; shares compounds with hcDAF-12 act; HEK293 hcDAF-12 lit1-tk-luc reporter; % of Δ7-dafachronic acid response; activation, % at 6.8 µM; 3,400 tested, 61% active;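 active means mean activation across triplicate tests above the threshold derived from the earlier primary screen, cut at about 5.5% in these data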;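 further: 0% = DMSO only wells and 100% = 3 µM Δ7-dafachronic acid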
hgDAF12 conf – H. glycines DAF-12 receptor agonists, confirmation, cell-based, luminescence, HEK293, GAL4-LBD fusion. shares compounds with hgDAF12 agonist. HEK293 GAL4-hgDAF12 luciferase reporter, agonist mode; percent of butyrate response. activation, % at 6.8 µM. 3,300 tested, 80% active. AID 743050, 2013;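 active means mean activation over triplicate wells above the hit cutoff derived from the earlier primary screen, cut at about 11% in these data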;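 further: 0% = DMSO low control and 100% = 2 mM sodium butyrate high control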
LXRb DAF12 ctr – LXR agonists, Gal4 luciferase reporter, confirmation, counter-screen for hgDAF-12 agonist project, cell-based, luminescence, HEK293, H. glycines campaign; shares compounds with hgDAF12 agonist; 24 h; activation, % at 6.8 µM; 3,300 tested, under 10 active;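 active means mean activation of the triplicate above a set limit carried over from the primary screen, none filed active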
* marks the source's active call; other numbers are inactive results; nt = not tested or not shown.

SMILES	hgDAF12 agonist	DAX1 inh-1	ssDAF-12 act	DAX1 inh-2	hcDAF-12 act	DAX1 conf	SF1 AF2mut Luc	hgDAF12 conf	LXRb DAF12 ctr	others
COc1ccc2nc(N3CCOCC3)cc(C)c2c1	16.6*	5.8*	-0.2	1.8	3.5	12.2*	6.3*	14.2*	0.5
CN1CC=C(c2ccccc2)N(c2ccccc2)C1=O	1.7	0.0	-0.5	nt	-1.4	nt	nt	nt	nt
Cc1noc(C(=O)Nc2ccc(C#N)cc2)c1Cl	4.8	0.0	-1.1	-0.9	-1.9	nt	nt	nt	nt
Fc1ccc(/C=N/NC2=Nc3cccc4cccc2c34)cc1	22.4*	5.2*	2.2*	3.3	14.6*	10.2*	8.4*	nt	nt	LXRb hcDAF ctr=1.0;hcDAF12 conf=11.4*
O=C(C=NNc1ccccc1)c1ccccc1	28.7*	7.3*	1.8*	4.5*	11.9*	17.0*	9.1*	24.0*	1.1	LXRb hcDAF ctr=2.0;hcDAF12 conf=11.9*
O/C(=C\c1ccc2ccccc2n1)c1ccc(O)cc1O	23.7*	5.3*	1.4*	-0.2	8.9*	15.9*	7.1*	22.4*	1.3	LXRb hcDAF ctr=2.3;hcDAF12 conf=10.2*
Cn1nnnc1SCC(=O)Nc1ccc2c(c1)OCCO2	14.9*	6.5*	0.2	4.0	3.1	8.2*	2.6	13.7*	0.7
CCN(CC)CCCNC(=O)C1(N[C@@H](Cc2c[nH]c3ccccc23)C(=O)NCC(OC)OC)CCCCC1	3.1	nt	-1.1	nt	2.9	nt	nt	nt	nt
CC(C)(C)OC(=O)NCc1ccccc1/C=C/S(=O)(=O)NCc1ccccc1	0.2	-0.8	-1.7	nt	-1.4	nt	nt	nt	nt
Cc1c(C(=O)Nc2ccccc2)csc1-c1ccccc1	20.0*	6.0*	1.7*	0.5	8.1*	16.0*	5.6*	24.8*	1.2	LXRb hcDAF ctr=2.3;hcDAF12 conf=6.5*
COc1ccc(N2CCN(CCCNC(=O)COc3ccc(C)cc3)CC2)cc1	-0.9	-1.3	-1.7	nt	-1.9	nt	nt	nt	nt
Nc1[nH]c(C(=O)c2ccc(Br)cc2)c(-c2ccc(Br)cc2)c1C(=O)N1CCCCC1	1.5	nt	-0.8	nt	-1.7	nt	nt	nt	nt
O=C(/C=C/c1ccc([N+](=O)[O-])cc1)Nc1ncc([N+](=O)[O-])s1	26.9*	7.4*	0.7	4.0	11.7*	-5.5	-6.3	5.6	0.7	LXRb hcDAF ctr=0.9;hcDAF12 conf=5.8*
O=C1C(=Cc2ccc(F)cc2)CCc2ccccc21	22.5*	9.5*	0.7	nt	7.9*	7.4*	3.3*	17.0*	0.9	LXRb hcDAF ctr=1.8;hcDAF12 conf=4.6
O=C(Nc1cccc2ccccc12)/C(Cl)=C/c1ccccc1	4.8	0.3	-0.5	1.9	0.1	nt	nt	nt	nt
CCc1ccc(CNCCNC(=O)c2ccco2)cc1	14.9*	5.8*	0.4	-0.2	1.6	4.9*	2.9*	0.9	0.1
O=C(NCCc1c[nH]c2ccccc12)OCc1cn(Cc2ccccc2F)nn1	-2.0	-2.1	-1.7	nt	0.1	nt	nt	nt	nt
O=C(NCCc1ccccc1)c1cccc(Br)c1	5.8	1.1	-0.2	1.3	0.6	nt	nt	nt	nt
COc1ccc2nc(Nc3ccccc3OC)sc2c1	20.4*	6.4*	1.6*	0.4	11.4*	16.8*	10.4*	21.8*	0.9	LXRb hcDAF ctr=1.6;hcDAF12 conf=8.7*
O=C(Nc1ccc2oc(-c3ccccc3F)nc2c1)c1ncn[nH]1	18.7*	5.0*	0.9	0.0	6.4*	9.3*	5.3*	18.6*	0.8
Cn1c(=O)c(C(=O)CN2CCc3ccccc32)c(N)n(Cc2ccccc2)c1=O	3.5	0.4	0.6	0.5	8.0*	nt	nt	nt	nt	LXRb hcDAF ctr=-0.3;hcDAF12 conf=2.5
OC(c1ccccc1)(c1ccccc1)C1CCN(CCCNc2cccc(Br)c2)CC1	-1.3	-0.2	-0.2	nt	-1.8	nt	nt	nt	nt
Fc1ccc2nc(-c3ccc(CN4CCC5(CC4)CNc4ccccc45)cc3)c(-c3ccccc3)nc2c1	4.1	-0.4	-0.1	nt	0.8	nt	nt	nt	nt
Cc1nn(-c2ccccc2)c(Cl)c1/C=N/Nc1ccc(Cl)c(C(=O)O)c1	23.7*	7.5*	1.2*	-5.0	9.9*	15.8*	7.9*	27.2*	1.5	LXRb hcDAF ctr=2.1;hcDAF12 conf=11.5*
Cc1ccc(-c2nc3cc(NC(=O)C(C)C)ccc3o2)cc1	13.3*	5.1*	1.3*	-1.0	7.9*	14.4*	4.4*	14.7*	1.3	LXRb hcDAF ctr=1.5;hcDAF12 conf=4.7
O=C(O)c1ccc(N/N=C/c2cccc(F)c2)cc1	20.5*	6.3*	1.2*	0.3	7.1*	14.8*	8.3*	nt	nt	LXRb hcDAF ctr=1.4;hcDAF12 conf=10.0*
O=C(/C=C\Nc1ccc2c(c1)OCO2)c1cccs1	16.9*	9.0*	1.0*	-1.0	8.3*	12.1*	-0.1	12.3*	1.0	LXRb hcDAF ctr=1.8;hcDAF12 conf=10.6*
O=C(Nc1ncccc1O)c1ccc(OCC2CCCO2)cc1 (stereo unspecified)	27.7*	17.8*	0.0	2.3	5.0	13.7*	5.7*	26.9*	0.6
CC(C)CNC(=O)C1CSCCS(=O)(=O)N1Cc1ccccc1 (stereo unspecified)	2.0	-1.0	-0.7	nt	1.6	nt	nt	nt	nt
